# Data reported in the supplement of paper PMC8728848.
# This is one part of a sample in which the strongest signals are shown more often than they occur.
# B1: SfaEH (Escherichia coli), Q1RDG5 (protein)
# chain: LLCRNNQTGQVFNSGDTSFRVNVSPVVQYDKSISVLDLSQLVSCQNEDSTGQNYDYLKILKGSGFSPALDTKTYGRLDFTSRPTGYARQLPLQFDLQVTEAFYQYGVWKPFPAKLYLYPAPGVFGKVINNGDLLATLYVNKFSTKGQEAGERNFTWRFYATNDVYIQTGTCRVSSNNVKVDLPSYPGGPVTVPLTVRCDQTQSVSYTLSGPVTGSGNTVFANTAASGSGGVGIQLSDNVGPVPAGQPRSLGQVGSSPVSLGLKASYALTGQASPTPGAVQSVINVTFSYN
# Columns and labels:
# Assay in all cases: glycan array binding signal (z-score within array); higher = stronger binding
# Details in all cases: glycan notation: IUPAC condensed, linker removed
# [1] = target: Fuc(a1-2)Gal
# Outline: (§1)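 Glycan array binding is given as a within-array Z-score, which can be read as non-binding when negative. The arrays, 3228 of them, came from the Consortium for Functional Glycomics database and were retained only where the protein sequence was available. Z-scores were averaged across arrays of the same protein sequence at different concentrations or buffers and across linkers.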
# [2] = target: Fuc(a1-2)Gal(b1-3)GalNAc(b1-4)[Neu5Ac(a2-3)]Gal(b1-4)Glc
# Outline: as §1
# [3] = target: Fuc(a1-2)Gal(b1-3)[Fuc(a1-4)]GlcNAc(b1-2)Man(a1-3)[Fuc(a1-2)Gal(b1-3)[Fuc(a1-4)]GlcNAc(b1-2)Man(a1-6)]Man(b1-4)GlcNAc(b1-4)[Fuc(a1-6)]GlcNAc(b1-4)[Fuc(a1-6)]GlcNAc
# Outline: as §1
# [4] = target: Fuc(a1-2)Gal(b1-4)GlcNAc(b1-2)Man(a1-3)[Fuc(a1-2)Gal(b1-4)GlcNAc(b1-2)Man(a1-6)]Man(b1-4)GlcNAc(b1-4)[Fuc(a1-6)]GlcNAc
# Outline: as §1
# [5] = target: Fuc(a1-2)Gal(b1-4)[Fuc(a1-3)]GlcNAc(b1-3)Gal(b1-4)[Fuc(a1-3)]GlcNAc(b1-3)Gal(b1-4)[Fuc(a1-3)]GlcNAc
# Outline: as §1
# [6] = target: Fuc(a1-2)[Gal(a1-3)]Gal(b1-4)GlcNAc(b1-2)Man(a1-3)[Fuc(a1-2)[Gal(a1-3)]Gal(b1-4)GlcNAc(b1-2)Man(a1-6)]Man(b1-4)GlcNAc(b1-4)GlcNAc
# Outline: as §1
# [7] = target: Fuc(a1-2)[Gal(a1-4)]Gal(b1-4)GlcNAc
# Outline: as §1
# [8] = target: Fuc(a1-3)[Gal(b1-4)]GlcNAc
# Outline: as §1
# [9] = target: Gal(b1-3)GalNAc(a1-3)[Fuc(a1-2)]Gal(b1-4)Glc
# Outline: as §1
# [10] = target: Gal(b1-3)GlcNAc(a1-3)Gal(b1-4)GlcNAc
# Outline: as §1
# [11] = target: Gal(b1-3)GlcNAc(b1-3)Gal(b1-4)GlcNAc(b1-3)Gal(b1-4)GlcNAc(b1-2)[Gal(b1-3)GlcNAc(b1-3)Gal(b1-4)GlcNAc(b1-3)Gal(b1-4)GlcNAc(b1-6)]Man(a1-6)[Gal(b1-3)GlcNAc(b1-3)Gal(b1-4)GlcNAc(b1-3)Gal(b1-4)GlcNAc(b1-2)Man(a1-3)]Man(b1-4)GlcNAc(b1-4)[Fuc(a1-6)]GlcNAc
# Outline: as §1
# [12] = target: Gal(b1-3)[Fuc(a1-4)]GlcNAc(b1-3)Gal(b1-3)[Fuc(a1-4)]GlcNAc
# Outline: as §1
# [13] = target: Gal(b1-3)[Neu5Ac(a2-6)]GlcNAc(b1-4)Gal(b1-4)Glc
# Outline: as §1
# [14] = target: Gal(b1-4)GlcNAc(b1-2)[Gal(b1-4)GlcNAc(b1-4)]Man(a1-3)[GlcNAc(b1-4)][Gal(b1-4)GlcNAc(b1-2)[Gal(b1-4)GlcNAc(b1-6)]Man(a1-6)]Man(b1-4)GlcNAc(b1-4)GlcNAc
# Outline: as §1
# [15] = target: Gal(b1-4)GlcNAc(b1-3)Gal(b1-3)GlcNAc
# Outline: as §1
# [16] = target: Gal(b1-4)GlcNAc(b1-3)Gal(b1-4)GlcNAc(b1-3)Gal(b1-4)GlcNAc
# Outline: as §1
# [17] = target: Gal(b1-4)GlcNAc(b1-3)Gal(b1-4)GlcNAc(b1-3)Gal(b1-4)GlcNAc(b1-3)Gal(b1-4)GlcNAc(b1-2)Man(a1-3)[Gal(b1-4)GlcNAc(b1-3)Gal(b1-4)GlcNAc(b1-3)Gal(b1-4)GlcNAc(b1-3)Gal(b1-4)GlcNAc(b1-2)Man(a1-6)]Man(b1-4)GlcNAc(b1-4)[Fuc(a1-6)]GlcNAc
# Outline: as §1
# [18] = target: Gal(b1-4)GlcNAc(b1-3)Gal(b1-4)GlcNAc(b1-3)Gal(b1-4)GlcNAc(b1-3)Gal(b1-4)GlcNAc(b1-2)[Gal(b1-4)GlcNAc(b1-3)Gal(b1-4)GlcNAc(b1-3)Gal(b1-4)GlcNAc(b1-3)Gal(b1-4)GlcNAc(b1-6)]Man(a1-6)[Gal(b1-4)GlcNAc(b1-3)Gal(b1-4)GlcNAc(b1-3)Gal(b1-4)GlcNAc(b1-3)Gal(b1-4)GlcNAc(b1-2)Man(a1-3)]Man(b1-4)GlcNAc(b1-4)[Fuc(a1-6)]GlcNAc
# Outline: as §1
# [19] = target: Gal(b1-4)GlcNAc(b1-3)Gal(b1-4)GlcNAc(b1-3)Gal(b1-4)GlcNAc(b1-3)Gal(b1-4)GlcNAc(b1-3)Gal(b1-4)GlcNAc(b1-2)Man(a1-3)[Gal(b1-4)GlcNAc(b1-3)Gal(b1-4)GlcNAc(b1-3)Gal(b1-4)GlcNAc(b1-3)Gal(b1-4)GlcNAc(b1-3)Gal(b1-4)GlcNAc(b1-2)Man(a1-6)]Man(b1-4)GlcNAc(b1-4)GlcNAc
# Outline: as §1
# [20] = target: Gal(b1-4)GlcNAc(b1-3)Gal(b1-4)GlcNAc(b1-6)[Gal(b1-3)]GalNAc
# Outline: as §1
# [21] = target: Gal(b1-4)GlcNAc(b1-3)[Gal(b1-4)GlcNAc(b1-6)]Gal(b1-4)GlcNAc
# Outline: as §1
# [22] = target: Gal3S6S(b1-4)GlcNAc
# Outline: as §1
# [23] = target: Gal6S(b1-3)GlcNAc6S
# Outline: as §1
# [24] = target: Gal6S(b1-4)Glc
# Outline: as §1
# [25] = target: GalNAc(b1-4)GlcNAc
# Outline: as §1
# [26] = target: GalNAc3S(b1-4)GlcNAc
# Outline: as §1
# [27] = target: GalNAc3S(b1-4)GlcNAc3S
# Outline: as §1
# [28] = target: GalNAc3S(b1-4)[Fuc(a1-3)]GlcNAc
# Outline: as §1
binder,measurement,setting,value
B1,glycan array binding signal (z-score),[1],-0.532
same,glycan array binding signal (z-score),[2],-0.413
same,glycan array binding signal (z-score),[3],1.21
same,glycan array binding signal (z-score),[4],-0.238
same,glycan array binding signal (z-score),[5],1.77
same,glycan array binding signal (z-score),[6],-0.531
same,glycan array binding signal (z-score),[7],0.037
same,glycan array binding signal (z-score),[8],-0.018
same,glycan array binding signal (z-score),[9],-0.503
same,glycan array binding signal (z-score),[10],-0.23
same,glycan array binding signal (z-score),[11],3.4
same,glycan array binding signal (z-score),[12],0.274
same,glycan array binding signal (z-score),[13],-0.638
same,glycan array binding signal (z-score),[14],1.56
same,glycan array binding signal (z-score),[15],0.732
same,glycan array binding signal (z-score),[16],0.382
same,glycan array binding signal (z-score),[17],-0.08
same,glycan array binding signal (z-score),[18],3.01
same,glycan array binding signal (z-score),[19],2.05
same,glycan array binding signal (z-score),[20],-0.15
same,glycan array binding signal (z-score),[21],0.131
same,glycan array binding signal (z-score),[22],2.12
same,glycan array binding signal (z-score),[23],-0.513
same,glycan array binding signal (z-score),[24],-0.148
same,glycan array binding signal (z-score),[25],-0.125
same,glycan array binding signal (z-score),[26],-0.199
same,glycan array binding signal (z-score),[27],0.153
same,glycan array binding signal (z-score),[28],2.28
